Experimental data reported in ChEMBL document CHEMBL3988442, “University of Dundee, Small-Polar-MMV Screening Library” (2021).
Among all 48,000 compounds or so, about 13,000 (27%) showed an effect of 50% or more. The list shows a part of the results.

tested on: Wolbachia pipientis; assay: Anti-Wolbachia Cell-Based Screen; assay type: functional; parameters: scale not given: in the data most compounds retested in dose-response had high values; conditions: 5 µM

SMILES	Percent Effect
O=S(=O)(Cc1ccccc1)NC[C@H]1Cn2ccnc2CO1	-7.74%
O=C(NC1CCCC1)c1cc(Cn2cnc3ccccc32)on1	-23.61%
CCC1=NC2(CCC(C(=O)Nc3ccc(F)cc3)CC2)C(=O)N1C (stereo unspecified)	104.8%
CCc1noc(C(C)N2CCN(CCN3CCCC3=O)CC2)n1 (stereo unspecified)	113.9%
Cc1cncc(C(=O)N2CCC3(CC2)C(=O)Nc2ccccc23)c1	-7.764%
CCc1nc(C2CCCN2Cc2nc3ccccc3o2)no1 (stereo unspecified)	-3.272%
CC(=O)N1CCN([C@@H]2CC[C@@H](N(C)C(=O)C3CCCCC3)[C@H]2O)CC1	97.43%
CC1c2cccn2CCN1S(=O)(=O)N1CCCCCC1 (stereo unspecified)	-11.34%
CC(Cn1cccn1)NCc1csc(-c2ccc3c(c2)OCO3)n1 (stereo unspecified)	-1.421%
CCOc1ccccc1CNC(=O)NCC(c1cnn(C)c1)N(C)C (stereo unspecified)	-20.46%
Cc1nc(C(C)C)sc1C(=O)NCCn1ccnc1	18.45%
C[C@@H]1CN(c2ccc(Cl)cn2)C[C@@]1(O)C1CC1	109.5%
CCC(C(=O)N1CCCN(CCN(C)C)CC1)N1CCCC1=O (stereo unspecified)	-2.353%
CC(C)(C)CC(=O)N1CC[C@@H]2[C@H](CC1)N(S(C)(=O)=O)CCS2(=O)=O	-4.617%
Cc1noc(C)c1CN1C[C@@H](NS(=O)(=O)N(C)C)[C@H](C(C)C)C1	-5.186%
Cc1cncc(C2CCN(C(=O)c3ccc(-n4cccn4)nc3)CC2)n1	157.3%
CC(C)C(C(=O)O)c1cccc(Cl)c1 (stereo unspecified)	-23.59%
CC(C)CN1CCC2(CCN(CC3CC3)CC2)C1=O.O=C(O)C(F)(F)F	3.548%
Cc1nc(CN2CCC3(CCCO3)CC2)c2ccccn12	20.84%
Cc1cc(C)c(CNC(=O)NCC(O)c2cccc(F)c2)c(=O)[nH]1 (stereo unspecified)	0.6677%
CO[C@H]1CCN(C2CCOCC2)C[C@@H]1Cc1ccccc1.O=C(O)C(F)(F)F	-3.139%
Cc1cccc(CN2C[C@@H]3COC[C@]3(COc3ccc(C#N)cn3)C2)n1	-1.985%
CCN1CCC2(CN(C(C)=O)CC23CCN(C(=O)N(C)C)CC3)C1=O (stereo unspecified)	-7.709%
COc1ccc(CNC(=O)NCC2CCOC2)c(C(F)(F)F)c1 (stereo unspecified)	-17.58%

SMILES	Percent Effect
CC[C@@H](CO)NC(=O)c1coc(COc2ccc3sc(C)nc3c2)n1	-14.59%
Cc1cccc(C(C(=O)NCC2(Cn3nc(C)cc3C)CC2)N(C)C)c1 (stereo unspecified)	-2.816%
CCCc1nnc(NC(C)c2ccc3c(c2)OCCO3)o1 (stereo unspecified)	16.29%
Nc1nccc(N2C[C@@H](CN3CCCCC3)[C@@H](CO)C2)n1	106.5%
CN1CCCN(c2nc(C3CC3)ns2)CC1	-64.99%
Cc1ccccc1-c1noc(CN2CC(n3cccn3)C2)n1	17.98%
O=C(NC1CC1)c1cn(C2CCN(c3cc(C4CC4)ncn3)CC2)nn1	-15.81%
O=C(O)C(F)(F)F.c1nc2c(c(-c3ccsc3)n1)CCN(Cc1ccoc1)CC2	-2.066%
CCC(=O)N1CCN(c2cc(-n3cnc(C)c3C)nc(C)n2)CC1	-0.8212%
N#Cc1cnc(NC2CCN(C(=O)C3CC3)CC2)c(Cl)c1	-2.67%
CCOC(C)c1noc(CN2CCN(CC3CCCC3)CC2)n1 (stereo unspecified)	-4.058%
O=S(=O)(Cc1cc(-c2ccccc2)no1)CC1CCCO1 (stereo unspecified)	117.5%
CNC(=O)CCN1CCCC1c1ccccc1Br (stereo unspecified)	10.79%
O=C1CCCCN1CCC(=O)N1CCCCC1c1ccc(F)cc1 (stereo unspecified)	-7.872%
CCc1ccc(C(=O)Nc2ccc3c(c2)N(C)CCN(C)C3)o1	68.84%
CS(=O)(=O)N1CCO[C@@H]2CN(C(=O)N3CCCC3)CC[C@@H]2C1	106.3%
Cc1cc(CN(C)C(=O)CN2CC3(CCNCC3)OC2=O)n(C)n1	-5.459%
C=C(C)COc1cccc(C(=O)NC(C)c2nnn[nH]2)c1 (stereo unspecified)	104.4%
Cc1ccc(CNCC2CCCn3ccnc32)s1 (stereo unspecified)	-4.636%
COc1cccc2c1OCCCN(Cc1ncccc1C(=O)O)C2	13.59%
Cc1ccc(NC2CCN(C(=O)c3cc[nH]n3)CC2)nn1	-5.889%
Cc1cc(CN(C)C(=O)c2cccc(CCC(C)(C)O)c2)no1	3.557%
CCCc1nn(Cc2ccc(Br)s2)c(=O)o1	114.1%
O=C1CO[C@H]2CN(Cc3ccc(F)c(F)c3)C[C@H]2N1	-16.97%

SMILES	Percent Effect
Cc1cccc(-c2nc(C)nn2CN2CCC3(CC2)OCCO3)c1	0.3778%
Cc1nccn1-c1ccc(C(C)NCCc2ccccn2)cc1 (stereo unspecified)	8.244%
Cc1ncsc1C(=O)N1CC(C)Sc2ccccc21 (stereo unspecified)	0.6302%
CCN(CC)CCn1cnc(-c2ccccc2)c1-c1cnc(C)s1	-4.484%
C[C@@H](N)C(=O)N1CCC(c2[nH]ncc2-c2ccccc2)CC1	132.4%
COc1cccc(C(=O)NCC2CCN(C(=O)c3ccoc3)CC2)c1	-1.127%
CC(C)CC(=O)N1CC[C@@H]2[C@H](CC1)N(S(C)(=O)=O)CCS2(=O)=O	1.552%
CNC(=O)[C@@H](c1ccccc1)N1CCC[C@H]1C(=O)NCc1ccccn1.Cl.Cl	-0.04544%
CC(C)CN1CCS(=O)(=O)[C@@H]2CCN(S(=O)(=O)N(C)C)CC[C@@H]21.O=C(O)C(F)(F)F	-16.7%
CC(C)NC(=O)N1CCC2(CC1)C(=O)NCCN2Cc1ccccc1.O=C(O)C(F)(F)F	-27.1%
COc1ccc(C(=O)N2C[C@@H](CN3CCCC3)[C@@H](CO)C2)c(C)c1	5.26%
O=C(C[C@H]1[C@H]2CN(Cc3ccc(F)cc3)C[C@@H]12)N1CCCC1.O=C(O)C(F)(F)F	-45.89%
Cc1nc(CN2C(=O)CC[C@@H]3[C@H]2CCN3C(=O)c2ccccn2)cs1.O=C(O)C(F)(F)F	-0.4991%
CCCC(=O)N(CCCN1CCOCC1)c1nc2c(F)cccc2s1.Cl	33.03%
O=C(O)c1ccccc1-n1cc(CN2CCC(c3cc[nH]n3)C2)cn1 (stereo unspecified)	122.2%
CN1CCCC2(CCN(C(=O)Cn3ncc4ccccc4c3=O)C2)C1=O (stereo unspecified)	88.86%
CN(CC1CCCCO1)C(=O)c1ccnc(OC2CCC2)c1 (stereo unspecified)	4.497%
Cc1cccc(NC2CCN(C(=O)Nc3ccccn3)CC2)n1	83.84%
COCC(C)N(Cc1ccccc1OC)C(=O)c1cc(C)[nH]c(=O)c1 (stereo unspecified)	-10.95%
CCN1CCC(NC(=O)Cc2csc(C(C)(C)C)n2)CC1	4.843%
CCOC(=O)[C@H]1[C@@H](O)C(=O)N(C)C12CCN(C(=O)CC(C)C)CC2	122.2%
CCN1CCC(NN2CCN(C)CC2)CC1	4.072%
O=C(CN1CCOCC1)N1CCC2(CCCN(C3CCOCC3)C2=O)C1 (stereo unspecified)	102.1%
CCN(CC)Cc1ccc(C(=O)NC2CCc3cc(Br)ccc32)o1 (stereo unspecified)	-2.859%

SMILES	Percent Effect
CC1(C(N)=O)CN(CC2CCOCC2)CCO1 (stereo unspecified)	88.24%
Cc1ccc(Cn2ccc(NS(C)(=O)=O)n2)cc1	-11.54%
CN(Cc1cc(-c2ccccc2)no1)C(=O)CNS(C)(=O)=O	-3.143%
O=C(CC(F)(F)F)NC(c1ccc(Cl)cc1)c1ncon1 (stereo unspecified)	11.91%
CC(C)(C)n1ncc2c1NC(=O)CC2c1ccsc1 (stereo unspecified)	12.08%
CN(C)S(=O)(=O)N1CCCCC1CCc1ccc(O)cc1 (stereo unspecified)	3.428%
CC1N(c2cnn(C)c2)C(=O)COC12CCN(c1ncccn1)CC2.O=C(O)C(F)(F)F (stereo unspecified)	116.4%
CC1c2ncc(CNC(=O)C3CC3)n2CCN1Cc1ccncc1.O=C(O)C(F)(F)F.O=C(O)C(F)(F)F (stereo unspecified)	104.7%
Cc1cccc(CN2C(=O)CC[C@@H]3[C@H]2CCN3Cc2cccnc2)n1.O=C(O)C(F)(F)F.O=C(O)C(F)(F)F.O=C(O)C(F)(F)F	-1.034%
O=C(O)C(F)(F)F.O=C(O)[C@]12CCCN(Cc3ccccc3)C[C@H]1CN(c1ncccn1)C2	-10.65%
CC(=O)CCC(=O)N1CCC2(CC1)N=C(CCC(C)C)NC2=O	-5.676%
CCCNCc1cn(Cc2ccccc2)nc1-c1cccnc1.Cl	-0.3485%
O=C([C@H]1COC[C@H]2CN(C3CCOCC3)C[C@H]21)N1CCCCO1	5.01%
CC(NC(=O)N(C)Cc1ccsc1)c1nncn1C (stereo unspecified)	-12.05%
CC(=O)N1CCC2(CC1)CN(CC1CC1)c1ccc(F)cc12	110.5%
Cc1ccc(-c2cc(C(=O)NCC3CCOC3)n[nH]2)s1 (stereo unspecified)	-13.79%
COc1ccc(NC(C)C(=O)N2CCN(Cc3ccccc3)CC2)cn1 (stereo unspecified)	10.35%
Cc1ccc(C)c(NC(=O)c2n[nH]c(-n3cnnc3)n2)c1	8.614%
O=C(NCc1cccc(N2CCCCC2=O)c1)[C@@H](O)c1ccccc1	-1.556%
Cc1nn(C)c2ncc(S(=O)(=O)N3CCCC(C(N)=O)C3)cc12 (stereo unspecified)	-2.512%
CS(=O)(=O)c1nnc(NC(=O)CCc2cccs2)[nH]1	5.426%
CC(C)n1c(C2CCCN(CCS(C)(=O)=O)C2)nc2ccccc21 (stereo unspecified)	-3.684%
CCn1cc(-c2nn3c(C(C)C)nnc3s2)c(C)n1	106.3%
O=C(CCC1CCCO1)NCCCC(=O)Nc1ccc(Cl)cc1 (stereo unspecified)	132.9%
